High-throughput results as filed in PubChem BioAssay.
ALDH1A1 block: qHTS Assay for Inhibitors of Aldehyde Dehydrogenase 1 (ALDH1A1); Aldehyde dehydrogenase 1A1 (Homo sapiens), P00352; Purified ALDH1A1, NADH fluorescence, propionaldehyde substrate; Potency, µM (titrated, usually from 75.3 µM), without a hit: top-dose activity, negative = inhibition, most hits filed as inhibitors; 220,000 compounds, 7.3% hits; AID 1030, 2008;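 also: plate controls were no enzyme wells and a reference inhibitor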
Target sequence (P00352 whole entry, looked up): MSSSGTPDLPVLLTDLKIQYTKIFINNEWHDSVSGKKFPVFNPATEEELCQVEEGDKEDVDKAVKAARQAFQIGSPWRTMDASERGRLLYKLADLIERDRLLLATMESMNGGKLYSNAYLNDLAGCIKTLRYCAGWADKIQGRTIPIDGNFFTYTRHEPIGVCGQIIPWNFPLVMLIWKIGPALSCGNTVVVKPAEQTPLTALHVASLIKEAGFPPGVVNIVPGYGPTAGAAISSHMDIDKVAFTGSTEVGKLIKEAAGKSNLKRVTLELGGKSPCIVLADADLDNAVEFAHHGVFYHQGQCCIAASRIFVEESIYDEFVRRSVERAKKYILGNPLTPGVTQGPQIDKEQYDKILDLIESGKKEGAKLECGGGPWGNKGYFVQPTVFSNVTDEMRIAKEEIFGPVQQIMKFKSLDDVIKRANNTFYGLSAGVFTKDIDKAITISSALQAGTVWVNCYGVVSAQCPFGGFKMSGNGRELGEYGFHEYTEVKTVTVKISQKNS
HTT cytoprotect: qHTS Multiplex Assay to Identify Dual Action Probes in a Cell Model of Huntington: Cytoprotection (ATP). 230,000 compounds, 0.14% hits. AID 1471, 2008. PC12 HTT-Q103 induced, cytoprotection, ATP luminescence, 40 h. Potency, µM (doses to about 56.4 µM), for the others: cytoprotection (ATP increase), actives largely listed as activators; active = well fitted curve in the direction sought with a large enough effect; inconclusive = small, poorly fitted or top-dose-only effect, or another doubt; inactive = no such curve, though single readings can be large; an effect the other way counts as inactive or inconclusive; also: % of control where 0% means no effect; nearly all actives have a fitted effect of over 45% in size
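Compounds were screened for protection of PC12 cells against cell death after tebufenozide induction (100 nM final) of mutant Huntingtin exon 1 (Q103) fused to GFP.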
Lamin A splicing: qHTS Assay for Modulators of Lamin A Splicing | HeLa LMNA splicing GFP/RFP minigene ratio, 48 h | Potency, µM (series often up to 46.1 µM), without a hit: at the highest dose ratio change, negative = inhibition, actives largely listed as inhibitors | 200,000 compounds, 0.01% hits; active = well fitted inhibition curve with a large enough effect in the signal ratio, with a control signal flat, not every such curve was filed as active; inconclusive = small, poorly fitted or top-dose-only effect, or effect the other way, or a change in a side signal; the % refers to the signal ratio; also: % is scaled to controls: 0 for no effect and ±100 for the full control effect
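S3 HeLa stable clones carrying a lamin A-EGFP splicing minigene plus DsRed2 were seeded at 600 cells/well in Opti-MEM with 2% FBS, pin-dosed and incubated 48 h at 37°C. Acumen cytometry (488 nm) gave the GFP/RFP total-intensity ratio.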
HPGD block: qHTS Assay for Inhibitors of HPGD (15-Hydroxyprostaglandin Dehydrogenase); purified HPGD, NADH fluorescence kinetic, PGE2 substrate; 150,000 compounds, 4.3% hits; Potency, µM, inactives show at the highest dose activity change, negative = inhibition, hits mostly inhibitors; also: % is scaled to controls: 0 for no effect and ±100 for the full control effect
Target sequence (P15428 whole entry, looked up): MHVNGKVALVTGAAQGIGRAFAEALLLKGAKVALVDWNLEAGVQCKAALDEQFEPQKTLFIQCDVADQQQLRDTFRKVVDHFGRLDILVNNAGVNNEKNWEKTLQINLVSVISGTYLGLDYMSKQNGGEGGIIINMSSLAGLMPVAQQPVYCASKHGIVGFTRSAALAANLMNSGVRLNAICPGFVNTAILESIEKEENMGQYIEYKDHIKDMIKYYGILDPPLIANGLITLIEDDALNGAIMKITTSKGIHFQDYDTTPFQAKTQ
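20 nM HPGD preincubated 15 min at room temperature with compound in 50 mM Tris-HCl pH 8, 0.01% Tween 20. Started with 1 mM NAD+ and 30 uM prostaglandin E2; NADH fluorescence (360/450 nm) read 5 times over 30-s intervals, last minus first.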
JMJD2E inh: qHTS Assay for Inhibitors of Human Jumonji Domain Containing 2E (JMJD2E); Potency, µM (series often up to 57.1 µM), for inactives: at the highest dose activity change, negative = inhibition, hits mostly inhibitors; Lysine-specific demethylase 4E (Homo sapiens), B2RXH2; AID 2147, 2009; JMJD2E catalytic domain, FDH-coupled NADH fluorescence (FDH is formaldehyde dehydrogenase); 230,000 compounds, 1.6% hits;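 also: 0% = wells with enzyme and -100% = buffer wells without enzyme; nearly all actives have a fitted effect of over 50% in size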
HTT aggregate: qHTS Multiplex Assay to Identify Dual Action Probes in a Cell Model of Huntington: Aggregate Formation (GFP); AID 1688, 2009; 220,000 compounds, 1.1% hits; Potency, µM (series often up to 46.1 µM), for inactives: at the top dose activity change, negative = inhibition, most hits filed as inhibitors; PC12 HttQ103-GFP aggregates, Acumen cytometry, 40 h; active = well fitted curve in the direction sought with a large enough effect; inconclusive = small, poorly fitted or top-dose-only effect, or another doubt; inactive = no such curve, though single readings can be large; an effect the other way counts as inactive or inconclusive; also: % is scaled to controls: 0 for no effect and ±100 for the full control effect; nearly all actives have a fitted effect of over 60% in size
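PC12/HTTQ103-GFP, ecdysone-inducible; teb 100 nM; cpd qHTS titration; GFP aggregates read on laser cytometer, Ex 488/Em 500-530 nm.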
* = called active by the depositor; u = inconclusive; x = no result given; ! = a repeat was not active; [ ] = remark or other dose. Shown are actives, neighbours in structure and some others; about 9.2% of the full set was active somewhere. Unless noted, calls follow the shape of the dose curve; as a rule, active = well fitted inhibition curve with a large enough effect (not every such curve was filed as active); inconclusive = small, poorly fitted or top-dose-only effect, or another doubt; inactive = no such curve, though single readings can be large or run the other way. Potency is read from the fitted curve at half-maximal effect.

SMILES	ALDH1A1 block	HTT cytoprotect	Lamin A splicing	HPGD block	JMJD2E inh	HTT aggregate
CCOCC(=O)Nc1ccc(S(=O)(=O)NCCc2ccccc2)cc1	10µM*	2%	u	-5%	-3%	-13%
C/C(=N\NC(=O)C1(C)CC1(Br)Br)c1ccc(NC(=O)c2ccc(C)o2)cc1 (centres undefined)	-3%	17%[10 µM]	-18%	18µM*	-13%	-15%
CC1CN(c2snnc2C=C2C(=O)OC(C)(C)OC2=O)CC(C)O1 (centres undefined)	20µM*	-27%	x	x	-18%	-14%
Cc1occc1C(=O)Nc1cccnc1	u	0%[0.074 µM]	-4%	-20%	2%	22µM*
O=C(C1=NN[C@@H]2C(=O)N(c3ccccc3C(F)(F)F)C(=O)[C@H]12)c1cnccn1	x	-6%[10 µM]	x	x	3%	-27%[9.22 µM]
Cc1ccc(/C=C/C(=O)Nc2cccc3ncccc23)o1	u	0%[10 µM]	-1%	32µM*	-15%	1%
O=C(COc1ccccc1[N+](=O)[O-])N/N=C/c1ccccn1	u	29%[10 µM]	-8%	-12%	6%	-13%
CCCCNC(=O)N1CCN(C(=O)c2ccco2)CC1	0%	-14%	-13%[46 µM]	x	1%	-4%
CCOc1ccc(C(C)=O)cc1COC(=O)c1cccnc1SC	25µM*	0%[10 µM]	u	x	3%	26%
COC(=O)[C@H](Cc1ccccc1)NC(=O)O[C@@H]1C(=O)c2cc(Br)ccc2O[C@H]1c1ccc2c(c1)OCO2	u	-368%	x	-8%	-6%	x
N=C1/C(=C\c2ccc(SCc3ccco3)o2)C(=O)N=C2SC=NN12	7.9µM*	-61%	8%	25µM*	28µM*	-6%
N#CCSc1nc2ccccc2c(=O)n1CCCC(=O)NCc1ccco1	-3%	-8%	x	x	4%	-10%
CCOCCCNC(=O)/C(C#N)=C/c1ccccc1F	u	3%	x	x	1%	-2%
OCCCNc1cc(-c2ccnc(Nc3cccc(Cl)c3)n2)ccn1	x	-5%[10 µM]	x	x	-26%	0.71µM*
c1cc(C(c2nnnn2C2CCCC2)N2CCOCC2)ccn1 (centres undefined)	u	-10%	1%	-16%	u	-4%
C[C@@]12C[C@H](O)[C@@H]3[C@H](CCC4=CC(=O)CC[C@]43C)[C@H]1CC[C@@H]2c1csc(-c2ccccc2)n1	x	7%[10 µM]	x	x	x	x
COC(=O)c1ccc(N)c(N=CC2=C(O)CC(C)(C)CC2=O)c1	20µM*	x	1%	-22%	u	1%
CC(NC(=O)c1ccc2c(c1)OCCO2)c1ccc(S(N)(=O)=O)cc1 (centres undefined)	-4%	-10%	-18%[46 µM]	x	1%	-9%
O=C(Cc1nc(-c2ccc([N+](=O)[O-])cc2)cs1)Nc1ccccc1	8.9µM*	9%	-4%	-19%	3%	0%
Cc1oc(-c2ccccc2)nc1CNC(=O)Nc1ccccc1	x	x	7%[46 µM]	x	x	x
CC1=C(C)C(=O)C(C(CCCCCC(=O)O)c2ccccc2)=C(C)C1=O (centres undefined)	x	6%	x	x	x	-3%
Fc1ccccc1C1CC(c2ccco2)=Nc2ccccc2S1 (centres undefined)	x	-1%[10 µM]	x	x	28µM*	40%[9.22 µM]
CC1CCCC(C)N1C(=O)c1cc(F)c(F)cc1Cl (centres undefined)	-2%	4%	16%	-9%	7%	-24%
COC(=O)CSc1nnc(-c2ccc(NS(=O)(=O)c3ccccc3)cc2)o1	2%	-13%	1%	18µM*	6%	12%
O=C(C1=C[C@@H](c2coc3ccccc3c2=O)C[C@@H](OCCCCO)O1)N1CCN(Cc2ccc3c(c2)OCO3)CC1	u	-5%[10 µM]	x	x	4%	22%[9.22 µM]
SMILES	ALDH1A1 block	HTT cytoprotect	Lamin A splicing	HPGD block	JMJD2E inh	HTT aggregate
CCn1c(O)c(/C=N/N=C2CCCC2)c2ccc(C3=NNC(=O)CC3)cc21	u	0%	10%	16µM*	-5%	5%
COc1ccc(C(=O)NC(=O)Nc2cc(C)ccn2)cc1	13µM*	-100%[10 µM]	-7%	x	u	u
CCOC(=O)Cn1c(=O)c2c(nc(N3CCOCC3)n2C)n(C)c1=O	1%	10%	0%	-7%	1%	u
S=c1[nH]nc(-c2ccco2)n1/N=C/c1ccc(Cl)cc1	22µM*	-2%[10 µM]	u	3.5µM*	-27%	0%
Cc1ccc(C(=O)Nc2ccc(NC(=O)c3cccs3)cc2)cc1[N+](=O)[O-]	11%	-6%[10 µM]	x	x	13%	-9%[9.22 µM]
CCCOc1nc2c(c(=O)n(C)c(=O)n2C)n1C	x	-5%[10 µM]	x	x	10%	-3%[9.22 µM]
Cn1nc(CC(=O)Nc2ccc(N3CCN(C(=O)OC(C)(C)C)CC3)cc2)c2ccccc2c1=O	2%	32%[10 µM]	u	-20%	-6%	4µM*
C[C@@H](C(=O)Nc1nc2ccccc2s1)N1C(=O)C2CC=CCC2C1=O (some centres undefined)	23%	x	x	x	-3%	35%
Cc1ccc(C(=O)CSc2nnnn2C(C)C)c(C)c1	28µM*	-13%[10 µM]	-5%	-17%	6%	-15%
COCCNC(=O)CSc1nc2cc3c(cc2c(=O)n1CCCCCC(=O)NCCc1ccc(OC)c(OC)c1)OCO3	x	x	-6%[46 µM]	x	x	x
CCCOc1ccc(Br)cc1/C=N/O	-2%	7%	13%	10µM*	-6%	-13%
CCCCCC[C@@H]([C@@H](C)O)n1cnc2c(N)ncnc21	-2%	-32%	u	-12%	13µM*!	x
Cc1nn(-c2ccccn2)c2c1C(=O)C(Br)CC2 (centres undefined)	11µM*	u	u	x	-25%	-12%
CN(C)S(=O)(=O)c1ccc(Oc2ccccc2)cc1	13%	-15%[0.074 µM]	u	-11%	1%	-42%
